From PubChem BioAssay (EPA / NIEHS)
Values joined by “and” are separate entries in the source; they are usually repeats but may differ in a detail not shown here. Equal values may be shown once. A structure can be active in one record and inactive in another. Active and inactive are the calls of the source. Rule for the calls: active = hit-call score of the fitted dose curve at least 0.9, where 1 is the maximum; inactive = score below 0.9.

Test: ATG_Sox_CIS: Attagene CIS-FACTORIAL HepG2 Assay for human SRY-box transcription factor (SOX) (AID 2282960)
Details: HepG2 Attagene cis-factorial SOX reporter, mRNA; actives raise or lower the signal
Method: ATG_CIS is a cell-based, multiplexed-readout assay that uses HepG2, a human liver cell line, with measurements taken at 24 hours after chemical dosing in a 24-well plate.ATG_Sox_CIS is one of 52 assay component(s) measured or calculated from the ATG_CIS assay. It is designed to make measurements of mRNA induction, a form of inducible reporter, as detected with fluorescence intensity signals by Reverse transcription polymerase chain reaction (RT-PCR) and Capillary electrophoresis technology.Data from the assay component ATG_Sox_CIS was analyzed into 1 assay endpoint. This assay endpoint, ATG_Sox_CIS, was analyzed with bidirectional fitting relative to DMSO as the negative control and baseline of activity. Using a type of inducible reporter, measures of mRNA for gain or loss-of-signal activity can be used to understand the reporter gene at the transcription factor-level as they relate to the gene SOX1. Furthermore, this assay endpoint can be referred to as a primary readout, because this assay has produced multiple assay endpoints where this one serves a reporter gene function. To generalize the intended target to other relatable targets, this assay endpoint is annotated to the dna binding intended target family, where the subfamily is HMG box protein.
Human liver HepG2 cells are transiently transfected with multiple reporter transcription units (MRTUs) in 6-well plates using FuGene 6 reagent (Roche; 3 ml FuGene/1 mg DNA). The MRTU constructs are regulated by a cis-regulating element (promoter). […] A major difference between the CIS and TRANS system is that in CIS activities of endogenous TFs are measured, whereas the TRANS assay evaluates changes in activities of exogenous, chimeric NR-Gal4 proteins. […] At the end of 24 hour incubation, total RNA was isolated using TriZol reagent (Invitrogen). The isolated RNA is then reverse-transcribed using oligo(dT) primer and Mo-MLV reverse transcriptase (Invitrogen) with DNAse I (Ambion) treatment for 30 min. The one-tenth of the produced cDNA was amplified by PCR using Taq DNA polymerase (Invitrogen) and two reporter sequence-specific primers. The PCR products were fluorescently labeled by primer extension with 6-arboxyfluorescein (6-FAM) 5'-labeled reporter sequence-specific primer (2 min at 95 C, 20 s at 68 C and 10 min at 72 C) and these products were digested with 5U of HpaI (New England Biolabs) for 2h at 37 C. The fragments were purified using Qiaquick PCR columns (Qiagen), analyzed on an ABI 3130xL genetic analyzer (Applied Biosystems) with peak positions identified by using a set of X-rhodamine (ROX)-labeled MapMarker1000 molecular weight standards (BioVentures). The raw capillary electrophoresis data was processed using Attagraph software (Attagene).

| Structure (SMILES) | outcome | AC50 |
| --- | --- | --- |
| N#Cc1nn(-c2c(Cl)cc(C(F)(F)F)cc2Cl)c(N)c1S(=O)C(F)(F)F (stereo not given) | inactive |  |
| CN(C)C(=S)SSC(=S)N(C)C | inactive |  |
| Cc1ccc(-c2c(Cl)nc(C#N)n2S(=O)(=O)N(C)C)cc1 | inactive |  |
| C#CCOS(=O)OC1CCCCC1Oc1ccc(C(C)(C)C)cc1 (stereo not given) |  | 4.22 µM (active) |
| COc1nc(NC(C)C)nc(NC(C)C)n1 | inactive |  |
| COc1nc(C)nc(NC(=O)NS(=O)(=O)c2ccccc2CCC(F)(F)F)n1 | inactive |  |
| COC(=O)C=C(C)OP(=O)(OC)OC | inactive |  |
| CCCCC(CC)COC(=O)c1ccccc1C(=O)OCC(CC)CCCC (stereo not given) | inactive |  |
| COc1ccc(C(c2ccc(OC)cc2)C(Cl)(Cl)Cl)cc1 | inactive |  |
| C=CC1(C)OC(=O)N(c2cc(Cl)cc(Cl)c2)C1=O (stereo not given) | inactive |  |
| CO/C=C(/C(=O)OC)c1ccccc1Oc1cc(Oc2ccccc2C#N)ncn1 | inactive |  |
| CC(C)Oc1cc(-n2nc(C(C)(C)C)oc2=O)c(Cl)cc1Cl | inactive |  |
| O=C(O)c1nc(Cl)ccc1Cl | inactive |  |
| CCCC1COC(Cn2cncn2)(c2ccc(Cl)cc2Cl)O1 (stereo not given) | inactive |  |
| CCOc1cc(Oc2ccc(C(F)(F)F)cc2Cl)ccc1[N+](=O)[O-] | inactive |  |
| COc1cnc(OC)n2nc(NS(=O)(=O)c3c(OCC(F)F)cccc3C(F)(F)F)nc12 | inactive |  |
| CCc1nn(C)c(C(=O)NCc2ccc(C(C)(C)C)cc2)c1Cl | inactive |  |
| COC(=O)C(C)Oc1ccc(Oc2ccc(Cl)cc2Cl)cc1 (stereo not given) | inactive |  |
| COc1nc(C)nc(NC(=O)NS(=O)(=O)c2ccccc2Cl)n1 | inactive |  |

| Structure (SMILES) | outcome | AC50 |
| --- | --- | --- |
| CCCN(CCC)c1c([N+](=O)[O-])cc(S(N)(=O)=O)cc1[N+](=O)[O-] | inactive |  |
| CNC(=S)S | inactive |  |
| COC(=O)N(OC)c1ccccc1COc1ccn(-c2ccc(Cl)cc2)n1 | inactive |  |
| N#CC(CCc1ccc(Cl)cc1)(Cn1cncn1)c1ccccc1 (stereo not given) | inactive |  |
| COP(=S)(OC)Oc1nc(Cl)c(Cl)cc1Cl | inactive |  |
| CCCCNC(=O)OCC#CI | inactive | 26.5 µM (active) |
| CCOC(=O)CC(SP(=S)(OC)OC)C(=O)OCC (stereo not given) | inactive |  |
| CCCCOC(=O)c1ccccc1C(=O)OCCCC | inactive |  |
| COP(N)(=O)SC (stereo not given) | inactive |  |
| CC(C)C1(C)N=C(c2nc3ccccc3cc2C(=O)O)NC1=O (stereo not given) | inactive |  |
| C=CCC1=C(C)C(OC(=O)C2C(C=C(C)C)C2(C)C)CC1=O (stereo not given) | inactive | 90.4 µM (active) and 105 µM (active) |
| C=CCC1=C(C)[C@@H](OC(=O)[C@@H]2[C@@H](C=C(C)C)C2(C)C)CC1=O | inactive |  |
| O=C(Nc1ccccc1)Nc1ccnc(Cl)c1 |  | 11.9 µM (active) |
| CC1=C(C(=O)Nc2ccccc2)SCCO1 | inactive |  |
| O=C(O)COc1nc(Cl)c(Cl)cc1Cl | inactive |  |
| CC(Oc1ccc(Cl)cc1Cl)C(=O)O (stereo not given) | inactive |  |
| CC1COC(Cn2cncn2)(c2ccc(Oc3ccc(Cl)cc3)cc2Cl)O1 (stereo not given) | inactive |  |
| CCCCNC(=O)n1c(NC(=O)OC)nc2ccccc21 | inactive |  |
| Cc1c(F)c(F)c(COC(=O)C2C(/C=C(\Cl)C(F)(F)F)C2(C)C)c(F)c1F (stereo not given) | inactive |  |
